Reference: paper PMC5540273 (PLoS ONE, 2017)

Each compound was assayed on PHKG1. Settings: concentration: 1 μM, replicates: in singlicate; n = 1.
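Note: KINOMEscan kinase panel screen.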

Q: `O=C(Nc1cccc(-c2nn3ccccc3c2-c2ccnc(Nc3cccc(C(F)(F)F)c3)n2)c1)c1c(F)cccc1F` [GSK292658] was tested. Which “%Inh” value did it give?
A: Its value is 0%.

Q: How did the “%Inh” value turn out when `Nc1n[nH]c2cnc(-c3ccccc3)cc12` [SB-642124] was run?
A: Its value is 0%.

Q: How did the “%Inh” value turn out when `CN(c1ccc(NC(=O)Nc2cc(C(F)(F)F)ccc2F)cc1)c1ccnc(Nc2ccc(S(N)(=O)=O)cc2)n1` [GW809893] was run?
A: The value was 14%.

Q: How did the “%Inh” value turn out when `Clc1ccc(-c2nn3ncccc3c2-c2ccnc(Nc3ccc4c(c3)OCCO4)n2)cc1` [GW829116] was run?
A: Its value is 0%.

Q: `Cn1cc(-c2[nH]c3cc(NC(=O)[C@H](N)C4CCCCC4)cc4c3c2C=NNC4=O)cn1` was tested. Which “%Inh” value did it give?
A: Its value is 65%.

Each compound was assayed on PHKG2. Settings: concentration: 1 μM, replicates: in singlicate; n = 1.

Q: For `FC(F)(F)c1ccc(/C=C/c2cncnc2Nc2ccc3[nH]c(Cc4ccccc4)nc3c2)cc1` [GW709199], which “%Inh” value is on record?
A: Its value is 0%.

Q: With `O=C(Nc1cccc(-c2nn3ccccc3c2-c2ccnc(Nc3cccc(F)c3)n2)c1)c1c(F)ccc(F)c1Cl` [GSK357952] as the compound, how does the “%Inh” value read?
A: The value was 0%.

Q: With `O=C(Nc1ccccc1F)NC1CCN(c2ccnc(Nc3ccc(F)cc3)n2)CC1` [GSK1379800] as the compound, how does the “%Inh” value read?
A: The value was 0%.

Q: For `Cc1occc1-c1ncc(OC[C@@H](N)Cc2c[nH]c3ccccc23)cc1-c1ccc2[nH]nc(C)c2c1.O=C(O)C(F)(F)F` [GSK682037], which “%Inh” value is on record?
A: The value was 0%.

Q: How did the “%Inh” value turn out when `C[C@@H]1CC[C@@H](C(=O)Nc2ccccc2)CN1c1cc(-c2ccc3c(N)n[nH]c3c2)nc(N)n1` [GSK2286062] was run?
A: The value was 21%.

Q: How did the “%Inh” value turn out when `Cl.NC(=O)c1cccc(Nc2nccc(Nc3ccc(Oc4c(Cl)cccc4Cl)c(Cl)c3)n2)c1` [GW659009] was run?
A: Its value is 0%.

Q: How did the “%Inh” value turn out when `Cc1ccc(C(=O)Nc2ccc(Nc3ccnc4cc(-c5nccs5)ccc34)cc2O)cc1.Cl` [GW494702] was run?
A: Its value is 0%.

Q: Which “%Inh” value does the source give for `CNC(=O)c1ccccc1Nc1nc(Nc2ccc(N3CCOCC3)cc2)ncc1Cl.Cl` [GSK1576028] here?
A: Its value is 72%.

Q: With `COc1cc(Nc2nccc(-c3c(-c4cccc(NC(=O)c5c(F)cccc5F)c4)nn4ccccc34)n2)cc(OC)c1OC` [GSK323521] as the compound, how does the “%Inh” value read?
A: The value was 10%.

Q: How did the “%Inh” value turn out when `Nc1ncnc2c1nc(-c1ccccc1)n2-c1ccccc1` [SKF-97293] was run?
A: Its value is 0%.

Q: Which “%Inh” value does the source give for `Fc1ccc(-c2ncn(C3CCNCC3)c2-c2ccnc(Oc3ccc(-c4ccccc4)cc3)n2)cc1` [SB-245391] here?
A: Its value is 0%.

Q: How did the “%Inh” value turn out when `Cl.Cl.NCC(NCc1ccc(-c2ccnc3[nH]ccc23)s1)c1ccccc1` (stereo not drawn) [GSK1321565] was run?
A: The value was 13%.

Q: With `CC(=O)N1CCN(c2ccc(Nc3nccc(-c4sc(C(C)C)nc4-c4cccc(NS(=O)(=O)c5cccc(Cl)c5)c4)n3)cn2)CC1` [GSK1660437] as the compound, how does the “%Inh” value read?
A: The value was 0%.

Q: With `COc1ccc(Nc2nccc(N3CCC(NC(=O)Nc4cccc(OC)c4)C3)n2)cc1` (stereo not drawn) [GSK1379742] as the compound, how does the “%Inh” value read?
A: Its value is 0%.

Q: With `Cl.Cl.NCC(NC(=O)c1cc(-c2ccccc2)c(-c2ccnc3[nH]ccc23)s1)c1ccccc1` (stereo not drawn) [GSK1321561] as the compound, how does the “%Inh” value read?
A: Its value is 0%.

Q: Which “%Inh” value does the source give for `O=C(Nc1n[nH]c2cc(-c3ccoc3)ccc12)C1CC1` [SB-738481] here?
A: The value was 0%.

Q: Which “%Inh” value does the source give for `Cl.c1ccc(-c2ccc3c(Nc4ccc5[nH]ccc5c4)ccnc3c2)nc1` [GW440138] here?
A: Its value is 0%.

Q: `COc1cc(Nc2nccc(-c3c(-c4cccc(NC(=O)c5c(F)cccc5F)c4)nn4ncccc34)n2)cc(OC)c1OC` [GSK327238] was tested. Which “%Inh” value did it give?
A: Its value is 3%.

Q: For `CCCCc1nn2ncccc2c1-c1ccnc(Nc2ccc(N3CCN(C)CC3)cc2)n1` [GW684941], which “%Inh” value is on record?
A: Its value is 4%.

Q: Which “%Inh” value does the source give for `Nc1ncc(-c2ccc3nccc(-c4ccncc4)c3c2)cc1S(=O)(=O)N1CCOCC1` [GSK1627798] here?
A: Its value is 0%.

Q: How did the “%Inh” value turn out when `Cc1ccc(S(=O)(=O)Nc2ccc(Nc3nccc(Nc4cccc5[nH]ncc45)n3)cc2)cc1` [GSK581271] was run?
A: Its value is 0%.

Q: With `COc1ccc(Nc2nccc(NCCNC(=O)c3cc4ccccc4s3)n2)cc1` [GSK1379896] as the compound, how does the “%Inh” value read?
A: The value was 2%.

Q: `NCCCC(NC(=O)c1cc(Br)c(-c2ccnc3[nH]ccc23)s1)c1ccccc1.O=C(O)C(F)(F)F.O=C(O)C(F)(F)F` (stereo not drawn) [GSK1287544] was tested. Which “%Inh” value did it give?
A: Its value is 0%.

Q: Which “%Inh” value does the source give for `CC(C)c1nc(-c2cccc(NS(=O)(=O)c3c(F)cccc3F)c2F)c(-c2ccnc(Nc3ccc(N4CCOCC4)nc3)n2)s1` [GSK2008607] here?
A: Its value is 0%.

Q: How did the “%Inh” value turn out when `O=C(NC1CCN(c2ccnc(Nc3ccc(F)cc3)n2)C1)c1cc2ccccc2s1` (stereo not drawn) [GSK1379716] was run?
A: Its value is 7%.

Q: With `Nc1ncc(-c2cccnc2)c2scc(-c3ccc4c(c3)CCN4C(=O)Cc3ccccc3)c12` [GSK683281] as the compound, how does the “%Inh” value read?
A: Its value is 0%.

Q: Which “%Inh” value does the source give for `CC(C)(C)c1ccc2nccc(Nc3cccc(O)c3)c2c1` [GW856795] here?
A: Its value is 9%.

Q: `COc1cccc(C2=C(Nc3ccc(Cl)c(C(=O)O)c3)C(=O)NC2=O)c1` [SB-390769] was tested. Which “%Inh” value did it give?
A: The value was 0%.

Q: How did the “%Inh” value turn out when `Cc1ccc(F)c(C(=O)Nc2cccc(-c3nn4ccccc4c3-c3ccnc(Nc4cccc(F)c4)n3)c2)c1F` [GSK361061] was run?
A: Its value is 6%.

Q: Which “%Inh” value does the source give for `O=C(Nc1n[nH]c2nc(-c3ccc(O)cc3)ccc12)C1CC1` [SB-710363] here?
A: Its value is 0%.

Q: Which “%Inh” value does the source give for `c1ccc(-c2n[nH]cc2Nc2ccnc3ccccc23)nc1` [GW694077] here?
A: The value was 30%.

Q: `CCn1c(-c2nonc2N)nc2c(C#CC(C)(C)O)ncc(OCCCCN)c21.O=C(O)C(F)(F)F.O=C(O)C(F)(F)F` [GSK507274] was tested. Which “%Inh” value did it give?
A: The value was 0%.

Q: How did the “%Inh” value turn out when `O=C(Nc1cccc(-c2nn3ccccc3c2-c2ccnc(Nc3cccc(C(F)(F)F)c3)n2)c1)c1c(F)cccc1F` [GSK292658] was run?
A: Its value is 0%.

Q: Which “%Inh” value does the source give for `Nc1n[nH]c2cnc(-c3ccccc3)cc12` [SB-642124] here?
A: Its value is 0%.

Q: How did the “%Inh” value turn out when `CN(c1ccc(NC(=O)Nc2cc(C(F)(F)F)ccc2F)cc1)c1ccnc(Nc2ccc(S(N)(=O)=O)cc2)n1` [GW809893] was run?
A: Its value is 0%.

Q: For `Clc1ccc(-c2nn3ncccc3c2-c2ccnc(Nc3ccc4c(c3)OCCO4)n2)cc1` [GW829116], which “%Inh” value is on record?
A: The value was 0%.

Q: `Cn1cc(-c2[nH]c3cc(NC(=O)[C@H](N)C4CCCCC4)cc4c3c2C=NNC4=O)cn1` was tested. Which “%Inh” value did it give?
A: Its value is 23%.
